Assay results reported in PubChem BioAssay AID720648 (The Scripps Research Institute Molecular Screening Center, 2013).
In all, about 370,000 compounds went through this assay and about 3,100 (0.84%) were called active.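 Rule for the calls: active = inhibition above the mean of compounds lying between control limits plus 3 SD, set per campaign (cut at about 8.5% in these data); inactive = the rest.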 For the sample, actives were picked, then their nearest neighbours and some compounds at random.

Target: Disintegrin and metalloproteinase domain-containing protein 17 (Homo sapiens) (UniProt P78536)
Sequence (P78536 215-824 limits assumed): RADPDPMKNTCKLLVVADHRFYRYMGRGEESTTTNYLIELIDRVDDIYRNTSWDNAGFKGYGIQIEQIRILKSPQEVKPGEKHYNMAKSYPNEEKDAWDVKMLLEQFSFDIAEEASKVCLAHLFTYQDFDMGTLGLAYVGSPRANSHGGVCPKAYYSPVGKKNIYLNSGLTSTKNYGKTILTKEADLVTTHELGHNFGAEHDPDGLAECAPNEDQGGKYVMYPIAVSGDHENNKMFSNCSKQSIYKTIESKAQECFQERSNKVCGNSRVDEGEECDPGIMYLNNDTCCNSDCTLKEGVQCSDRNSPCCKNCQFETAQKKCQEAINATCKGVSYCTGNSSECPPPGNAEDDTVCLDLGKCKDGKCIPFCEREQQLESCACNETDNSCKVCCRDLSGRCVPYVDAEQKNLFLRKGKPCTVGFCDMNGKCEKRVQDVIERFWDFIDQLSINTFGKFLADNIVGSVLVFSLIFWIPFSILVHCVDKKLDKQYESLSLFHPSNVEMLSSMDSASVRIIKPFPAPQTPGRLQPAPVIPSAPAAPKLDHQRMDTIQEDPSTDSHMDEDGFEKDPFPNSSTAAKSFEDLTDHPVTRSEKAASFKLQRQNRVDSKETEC
Assay: inhibition of ADAM17 peptide cleavage – biochemical, QFRET, primary screen (AID 720648);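 note: 0% = DMSO-only wells as the low control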
Conditions: recombinant ADAM17, EDANS/DABCYL FRET peptide cleavage; at 6.95 µM; hits give high values

Structure (SMILES)	inhibition
NNC(=O)C1CCCn2c1nc1sc3c(c1c2=O)CCCC3 (centres undefined)	11.2% (active)
COC(=O)c1cccc(Cn2ccc3ccc(-c4ccc5ccn(C(=O)C6CCCCC6)c5c4)cc32)c1	-4.69% (inactive)
CCOC(=O)[C@]12CCCC=C1N(CCCOC)C(=O)[C@@H]2CC(=O)N1CCOCC1	2.05% (inactive)
C[C@H](NC(=O)c1nc[nH]c1C(=O)NCC(=O)OC(C)(C)C)c1ccccc1	-0.12% (inactive)
COc1cccc(NC(=O)C/C(C)=N/NC(=O)C2CCCCC2)c1	-3.38% (inactive)
O=C(CSc1nnc(-c2cccc(Cl)c2)n1Cc1ccco1)Nc1ccc(OCc2ccccc2)cc1	4% (inactive)
COc1ccccc1C(=O)NCC(=O)NCCSc1ccc(Br)cc1	2.38% (inactive)
COc1ccc(Cl)cc1NC(=O)c1cccc(N2C(=O)C3CC=CCC3C2=O)c1 (centres undefined)	-4.89% (inactive)
Cc1cc(NC(=O)CN2C(=O)NC(CC(C)C)C2=O)no1 (centres undefined)	10.8% (active)
O=S1(=O)c2c(cccc2N2CC[C@H](O)C2)O[C@@H]2CCN1C2	-10.8% (inactive)
CC(=O)OC12CCCN(C1)/C(=C/c1ccncc1)C2 (centres undefined)	-1.16% (inactive)
CC(=O)Nc1ccc(S(=O)(=O)Oc2ccc(Br)cc2C(=S)N2CCOCC2)cc1	9.15% (active)
CSc1ccc(CNC(=O)c2ccc(NC(=O)C3=CSCCO3)cc2)cc1	0.22% (inactive)
C=CC[C@@H](Cc1ccc(F)cc1)C(=O)OC[C@H]1CCCN1C(=O)[C@H](CC=C)CC(=O)N(CCO)Cc1ccccc1	1.4% (inactive)
COc1ccc(CN(C(=O)c2cccs2)c2nccs2)cc1OC	0.3% (inactive)
COc1cccc(CNc2nc(NCc3cccs3)nc3ccsc23)c1	0.1% (inactive)
O=C(CN1CCN(c2nc(-c3ccccc3)cs2)CC1)NCc1ccc2c(c1)OCO2	11.7% (active)
C=CCC[C@H](Cc1ccc(F)cc1)C(=O)OC[C@@H](NC(=O)[C@@H](CC=C)CC(=O)N[C@H](CO)Cc1ccccc1)C(C)(C)C	4.84% (inactive)
CC(C)(C)OC(=O)N1CCC(NC(=O)c2[nH]cnc2C(=O)N[C@@H](Cc2ccccc2)C(=O)OCc2ccccc2)CC1	14.3% (active)
Cc1ccc(NC(=O)c2cc(C)nn2-c2ccccc2)c(C)c1	3.11% (inactive)
O=c1c(-c2ccc(Cl)cc2)[n+]([O-])c2ccccc2n1OCc1nc2ccccc2[nH]1	-12.2% (inactive)

Structure (SMILES)	inhibition
CCCC(=O)Nc1cccc(NC(=S)NC(=O)C(C)Oc2ccc(Cl)cc2Cl)c1 (centres undefined)	2.78% (inactive)
O=C(CCCCCN1C(=O)C2C3C=CC(C3)C2C1=O)Nc1ccccc1 (centres undefined)	4.34% (inactive)
CCCCNC(=O)C[C@H]1C(=O)N(Cc2ccc(OC)cc2)C2=CCCC[C@@]21C(=O)OCC	-4.97% (inactive)
C=CCOc1ccc(/C=N/n2cncn2)cc1OC	-11.9% (inactive)
CC(C)Oc1ccc(C2NC(=O)NC2=O)cc1 (centres undefined)	-3.2% (inactive)
C[C@H](C(=O)N(C)c1ccccc1)[C@@H](O)c1ccc2ccccc2c1	-5.59% (inactive)
COc1ccc(C(=O)OCC(=O)NC(=O)CCSc2ccccc2)cc1	0.55% (inactive)
COc1ccc(C(=O)C2CCCN(C(=O)c3ccc(OC)o3)C2)c(C)c1 (centres undefined)	-0.93% (inactive)
COc1cccc(CNC(C)C(=O)Nc2ccc(S(=O)(=O)N3CCCC3)cc2)c1 (centres undefined)	-0.82% (inactive)
C=CCN1C(=O)[C@@H](CC(=O)NCCCOCCCC)[C@]2(C(=O)OCC)CCCCC/C=C/12	-0.06% (inactive)
C#CCN(C[C@H]1[C@H](OC(=O)NC2CCCC2)[C@H](OC(=O)NC2CCCC2)C[C@H]2C(=O)N(c3ccccc3)C(=O)[C@@H]12)S(=O)(=O)c1ccc(C)cc1	9.64% (active)
N#Cc1ccc(OC[C@@H](O)CN2CCC(C(O)(c3ccccc3)c3ccccc3)CC2)c(F)c1	0.92% (inactive)
COc1ccc(C2(CNC(=O)Cc3ccc(OC)c(OC)c3)CCCC2)cc1	0.4% (inactive)
O=C(CSCc1ccc([N+](=O)[O-])cc1)Nc1cccc(C(=O)Nc2ccccc2C(=O)O)c1	0.74% (inactive)
CCOC(=O)[C@@H]1[C@H]2COc3cc(OC)ccc3[C@@H]2N2C(=O)N(c3cccc(C)c3)C(=O)[C@@]12C	-2.53% (inactive)
CC1C(=O)N(Cc2cn(Cc3ccco3)nn2)CCS(=O)(=O)N1Cc1ccc(-c2cccc(CO)c2)cc1 (centres undefined)	0.84% (inactive)
N#C/C(=C\c1cccnc1)C(=O)Nc1ccc(SC(F)F)cc1	2.16% (inactive)
CCCNC(=O)C1CC(=O)N(c2ccc(OCc3ccccc3)cc2)C1 (centres undefined)	-1.62% (inactive)
Cn1nc(C(F)(F)F)c(-c2ccc(F)cc2)c1NC(=O)CSCC(=O)O	-2.02% (inactive)
CCc1cccc(NC(=O)COC(=O)C2CCN(c3ccc(C(F)(F)F)cn3)CC2)c1	8.96% (active)
CCOc1ccc(-n2c(SCC(=O)Nc3cc(C)c(NC(=O)c4ccccc4)cc3OC)nnc2-c2cccs2)cc1	10.6% (active)

Structure (SMILES)	inhibition
O=C(CSc1nnc(COc2ccccc2)n1Cc1ccco1)c1ccc2ccccc2c1	8.38% (inactive)
COc1ccccc1C(=O)CSc1nnc(-c2ccccn2)n1-c1ccccc1	-0.51% (inactive)
Nn1c(SCC(=O)Nc2cccc3ccccc23)nnc1-c1cc(-c2ccc(F)cc2)n[nH]1	-1.2% (inactive)
Cc1ccc(-n2c(COc3ccccc3)nnc2SCC(=O)Nc2ccc3c(c2)OCCO3)cc1	10.3% (active)
Cc1cc(C(=O)NN=C/C=C/c2ccco2)n[nH]1	-5.03% (inactive)
CCOC(=O)c1csc(NC(=O)Nc2cccc(OC)c2)n1	-0.26% (inactive)
O=C(NC1CCCC1)C1CSCCS(=O)(=O)N1Cc1ccccc1 (centres undefined)	-0.05% (inactive)
C[C@@H](NC(=O)c1ccccc1OCC(=O)Nc1ccc(I)cc1)C(=O)N(C)Cc1ccccc1	2.09% (inactive)
C[C@@H]1ON(C)[C@H]2C[C@H]3c4[nH]c5cccc(-c6ccc7c(c6)OCO7)c5c4CCN3C[C@@H]12	-16.2% (inactive)
COc1ccc(C2(c3ccc(OC)cc3)NC(=O)N(CC(=O)Nc3cc(C)on3)C2=O)cc1	2.54% (inactive)
Cc1ccc(C)c(NC(=S)NCC(c2cccnc2)N2CCOCC2)c1 (centres undefined)	4.64% (inactive)
COC(=O)C1CN(CC(C)C)CCS(=O)(=O)N1Cc1ccc(F)cc1 (centres undefined)	-5.05% (inactive)
O=C(Nc1cc(F)cc(F)c1)OC1CCC12CCC(c1ccccc1)CC2 (centres undefined)	3.79% (inactive)
O=S1(=O)c2ccc(N3CCN(Cc4ccccc4F)CC3)cc2Oc2ccccc2CN1Cc1cn(Cc2ccc(Cl)cc2)nn1	7.88% (inactive)
CC(C)c1ccc(NC(=S)NC2CC3C=CC2C3)cc1 (centres undefined)	1.36% (inactive)
COC(=O)C1CN(Cc2ccc(F)cc2)CCS(=O)(=O)N1Cc1ccc(Cl)cc1 (centres undefined)	-3.73% (inactive)
COc1ccc(-n2c(SCC(=O)Nc3ccccc3-c3ccccc3)nnc2-c2cccnc2)cc1	-1.39% (inactive)
Cc1ccc(C(=O)Nc2ccc(C)c(S(=O)(=O)N(C)C)c2)s1	9.87% (active)
COc1ccc(C2CC=C(C(=O)O)C(c3ccccc3F)N2S(=O)(=O)c2ccc(C)cc2)cc1OC (centres undefined)	-3.14% (inactive)
COc1ccc(Cn2cc(CN3CCS(=O)(=O)N(Cc4ccc(-c5cccc(Cl)c5)cc4)C(C)C3=O)nn2)cc1 (centres undefined)	10% (active)
CC(C)CC1C(=O)N(Cc2cn(CC3CCCCC3)nn2)CCS(=O)(=O)N1Cc1ccc(-c2ccc(Cl)cc2)cc1 (centres undefined)	-0.31% (inactive)

Structure (SMILES)	inhibition
COc1ccc(Cn2ccc3ccc(-c4ccc5ccn(Cc6ccccc6C)c5c4)cc32)cc1	-14.6% (inactive)
C=C(C)C1CC23C(=O)C4(C(=O)c5ccccc5)C[C@@]5(C)CCC(CC2C1(C)C)(C4=O)C35OC (some centres undefined)	-2.35% (inactive)
O=C(CCl)NC1CCCCN(Cc2cccc(C(F)(F)F)c2)C1=O (centres undefined)	-6.37% (inactive)
O=C(COC(=O)C1(c2ccc(F)cc2)CCCC1)N1CCNC1=O	-6.77% (inactive)
CC(C)(C)c1ccc(S(=O)(=O)NCC2CCN(C(=O)C(=O)c3cc4ccccc4o3)CC2)cc1	9.75% (active)
CNC(=O)c1[nH]cnc1C(=O)N[C@@H](CC(C)C)C(=O)OCc1ccccc1	1.89% (inactive)
C=CC[C@H](CC(=O)N(CCO)Cc1ccccc1)C(=O)N[C@@H](COC(=O)[C@@H](CC=C)Cc1ccc(F)cc1)Cc1ccccc1	13.2% (active)
COc1ccc(-c2ccc(CN3C(CC(C)C)C(=O)N(Cc4cn(CC5CCCCC5)nn4)CCS3(=O)=O)cc2)cn1 (centres undefined)	3.81% (inactive)
CCCCC(=O)N[C@@H]1CC[C@@]23CCCN2C(=O)CCC[C@H]3[C@H]1C	-6.42% (inactive)
COc1ccc2c(C(C)c3ccc(N)cc3)cn(C)c2c1 (centres undefined)	1.72% (inactive)
CN(CC(=O)Nc1ccc(S(=O)(=O)N2CCCC2)cc1)Cc1ccc(Cl)c(Cl)c1	4.22% (inactive)
O=C1CCC2(CCC(c3ccc(Cl)cc3)CC2)N1CCO (centres undefined)	1.61% (inactive)
CC(C)(C)c1ccc(Cn2nnc3c(=O)[nH]c(C4CCCN(C(=O)c5ccco5)C4)nc32)cc1 (centres undefined)	-1.56% (inactive)
Cc1ccccc1CS(=O)(=O)Cc1ccc(C(=O)Nc2ccc(Cl)cc2)o1	-7.43% (inactive)
COP(=O)(O)CNC(=O)OCc1ccccc1	1.95% (inactive)
CCCCNC(=O)C[C@H]1C[C@@]2(C(=O)OC)C(=C[C@H](COCc3ccccc3)O[C@@H]2C)N(Cc2ccc(Cl)cc2Cl)C1=O	1.2% (inactive)
CCCn1nc(C(=O)NNC(=O)CCOc2ccccc2OCC)c2ccccc2c1=O	-0.01% (inactive)
COc1ccc(C(C(=O)NC2CCCCC2)N(C(=O)CCl)c2ccccc2Cl)cc1 (centres undefined)	-0.76% (inactive)
COc1ccc(Cl)cc1NC(=O)COC(=O)c1ccc(Br)o1	-0.97% (inactive)
CC(=O)OCCN1CCCC12CCC(c1ccccc1)CC2 (centres undefined)	-1.85% (inactive)
COc1ccc([C@@H]2[C@@H]3C(=O)N(C(C)(C)C)C(=O)[C@@H]3[C@]3(Cc4ccccc4)C(=O)N(c4cccc(Br)c4)C(=O)N23)cc1	13.1% (active)
